Screens (PubChem BioAssay)
Hits are enriched below; roughly 4.4% of the tested compounds scored in any of these assays.
PfHsp90 set2 = reduces growth (ATP signal) of yeast expressing P. falciparum Hsp90 | S. cerevisiae expressing PfHsp90, BacTiter-Glo ATP, 48 h; yeast lacking PDR1 and PDR3 efflux regulators | inhibition, % at 9.4 µM | hit rate 0.32% among 310,000 | AID 504621;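 active means every replicate shows inhibition above about 80%, whatever the replicate mean, limit read from the data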;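 further: 0% = DMSO neutral controls and 100% = 20 µM radicicol positive controls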
tim23-1 inh = tim23-1 yeast growth inhibition. S. cerevisiae tim23-1 growth, BacTiter-Glo luminescence, 24 h. inhibition, % at 20 µM. hit rate 1.3% among 330,000;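 active means growth inhibition of the mutant yeast at or above 50%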;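 further: temperature-sensitive mutant grown at 25 °C; plate controls were DMSO-treated mutant yeast for no effect and medium wells lacking yeast for full effect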
TIM10 inh = growth inhibitors of TIM10 yeast strain; inhibition, % at 10 µM; hit rate 1.4% among 330,000; S. cerevisiae TIM10 strain growth, BacTiter-Glo luminescence, 24 h;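 active means inhibition of 40% or more at the single tested concentration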;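 further: wild-type TIM10 isogenic control strain grown at permissive 25 °C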
tim10-1 inh = growth inhibitors of tim10-1 mutant yeast. S. cerevisiae tim10-1 ts strain growth, BacTiter-Glo, 24 h. inhibition, % at 20 µM. hit rate 2.2% among 330,000;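 active means inhibition of at least 40%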;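 further: mutant grown at 25 °C; 0% = DMSO wells with yeast and 100% = wells holding no yeast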
SKKanGAS inh = inhibitors of SKKanGAS S. pyogenes growth in kanamycin (SK-promoter or general growth effect); BacTiter-Glo, 6 h; inhibition, % at 7.5 µM; hit rate 1.3% among 300,000; AID 1662;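 active means mean replicate score, as percent of positive control median, at least 50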;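 further: strain carries kanamycin resistance gene driven by streptokinase promoter and grows in 40 µg/ml kanamycin; loss of luminescence reflects streptokinase promoter inhibition or plain growth inhibition; 0% = median of DMSO wells and 100% = positive control at its reference dose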
* marks the source's active call; other numbers are inactive results; . = no result shown.

SMILES	PfHsp90 set2	tim23-1 inh	TIM10 inh	tim10-1 inh	SKKanGAS inh
Cc1cc(Cl)c2oc(C(=O)N(CCO)Cc3ccccc3)c(C)c2c1	-1	32	-5	-9	0
COc1ccc(CC(=O)OCC(=O)NC2CCCC(C)C2C)cc1 (centres undefined)	17	31	12	25	.
Cc1ccc(S(=O)(=O)n2cc(CO)c3ccccc32)cc1	-22	.	.	.	.
COCCOC(=O)C1=C(C)N(c2ccccc2)C(=S)NC1c1ccccc1C(F)(F)F (centres undefined)	33	27	8	23	13
O=c1[nH]c2ccc(Cl)cc2c(-c2ccccc2)c1N1CCN(c2ccccn2)CC1	-48	42	14	5	84*
O=c1c2ccccc2nc(COc2ccccc2)n1/N=C/c1cc([N+](=O)[O-])ccc1O	28	49	24	20	76*
Cc1nn(-c2ccccc2)c2sc(C(=O)N3CCCCC3)cc12	-2	41	12	22	24
Cc1cc(C)cc(OCC(=O)NNC(=O)c2ccccn2)c1	-4	2	4	11	.
COc1cccc(C(=O)Nc2nnc(-c3ccc(F)cc3)o2)c1	-27	-35	21	28	91*
O=C(Nc1cc(S(=O)(=O)N2CCOCC2)ccc1N1CCCCC1)c1ccccc1	.	31	13	16	.
CCN(CC)c1ccc(/C=N/NC(=O)CCC(=O)NCc2ccccc2)c(O)c1	5	-7	-28	13	56*
COc1ccc(S(=O)(=O)N2CCN(C(=O)c3cc(C)nc4ccccc34)CC2)cc1OC	6	0	10	-8	.
COc1ccc2c(c1)[nH]c1c(=O)n(CCc3cnc[nH]3)cnc12	.	-10	-5	11	100*
CC(c1ccccc1)n1c(-c2ccncc2)n[nH]c1=S (centres undefined)	-12	12	0	9	14
C[C@H]1[C@H](C)CC[C@]2(C(=O)O)CC[C@]3(C)C(=CC[C@@H]4[C@@]5(C)C[C@@H](O)[C@H](O)C(C)(C)[C@@H]5CC[C@]43C)[C@H]12	-9	1	6	-1	103*
O=[N+]([O-])c1ccc(Cl)c(/C=N/n2c(COc3ccccc3)n[nH]c2=S)c1	-19	10	11	30	1
CC(C)(C)OC(=O)[C@H](Cc1ccccc1)NC(=O)c1nc[nH]c1C(=O)N[C@@H](Cc1ccccc1)C(=O)OC(C)(C)C	-1	12	9	13	70*
Oc1ccc(Cl)c2cccnc12	108*	.	.	.	.
O=C(Cc1ccccc1)NNC(=S)NC(=O)c1cccs1	.	-19	8	24	79*
CCc1ccccc1NC(=O)CNC(=O)c1cc(C2CC2)nn1-c1ccccc1	1	26	-7	17	.
COc1cc(/C=C2\SC(=Nc3ccccc3)N(CCc3c[nH]c4ccccc34)C2=O)ccc1OC(C)C(=O)O (centres undefined)	1	16	15	38	54*
Cn1c2ccccc2c(=O)c2cc(C#Cc3ccc(N)cc3)ccc21	3	19	28	30	85*
CC1=C(C(=O)O)N2C(=O)C(NC(=O)c3nn(C)cc3Cl)C2SC1 (centres undefined)	16	-7	-9	-11	-3
CS(=O)(=O)c1ccc(NS(=O)(=O)c2ccc(Cl)c(C(=O)NCc3ccco3)c2)cc1	2	-1	10	1	.
CC(C)Cc1csc(NC(=O)c2ccc(Br)cc2)c1C(=O)O	1	30	24	-12	70*
SMILES	PfHsp90 set2	tim23-1 inh	TIM10 inh	tim10-1 inh	SKKanGAS inh
Cc1ccc(S(=O)(=O)NCC23C=CC(O2)C2C(=O)N(c4ccccc4)C(=O)C23)cc1 (centres undefined)	106*	-8	7	-1	-7
Cc1ccc(-c2csc(NC(=O)c3ccc([N+](=O)[O-])o3)n2)cc1	6	44	-85	-139	55*
CCCN=C1N(C)C[C@@H]2[C@@H]3C(=O)N(C)C(=O)[C@@H]3[C@](C)(C(=O)OC)N12	8	7	-17	-7	.
CC[C@@]1(C(=O)OC)N[C@H](CN(C)S(=O)(=O)c2ccc(-c3ccccc3)cc2)[C@@H]2C(=O)N(Cc3ccccc3)C(=O)[C@@H]21	0	11	18	5	.
COc1cccc(NC(=O)Nc2nc(SC)ns2)c1	4	-4	-4	-6	49
Cc1cccc(/C=C2\Sc3ccc(C(=O)N4CCC(C(N)=O)CC4)cc3N(C)C2=O)c1	-4	0	4	3	-3
Cc1cc(/C=c2\sc3nc4ccccc4n3c2=O)c(C)n1-c1ccc(C(=O)O)cc1	112*	.	.	.	34
COc1ccc(C(=O)NNC(=S)NC(=O)/C=C/c2cccs2)cc1	-38	-13	-14	11	62*
CCN1CCc2c(sc(NC(=O)c3ccc(S(=O)(=O)N4CCCC4)cc3)c2C(=O)NC)C1	7	4	7	-5	50*
Nc1ncn(C23CC4CC(CC(C4)C2)C3)n1	8	13	11	12	2
NC(=O)c1ccc(NC(=O)COC(=O)c2c3c(nc4ccccc24)/C(=C\c2cccs2)CCC3)cc1	.	25	11	28	91*
O=S(=O)(c1ccc(F)cc1)N1CCN(CC(O)COc2ccccc2F)CC1 (centres undefined)	12	15	-4	10	-1
NC(=O)C(C1=CCCCC1)c1ccccc1 (centres undefined)	3	.	.	.	.
CCOC(=O)c1c(CN(C)C)n(-c2ccc(C)cc2)c2cc(Br)c(O)cc12	-12	15	31	22	100*
CCc1cccc(C)c1NC(=O)CCCN1C(=O)CN(C)C1=O	-7	5	7	-6	.
CC(C)(C)c1ccc(-c2noc(-c3ccc4c(c3)CCO4)n2)cc1	9	5	16	35	82*
S=C(NNc1nc(Nc2ccccc2)nc(N2CCCCC2)n1)NC1CCCCC1	-1	15	14	36	60*
CCOC(=O)c1ccc(NC(=O)c2nc[nH]c2C(=O)NCC(=O)OC(C)(C)C)cc1	2	36	17	18	9
Cc1ccccc1C(=O)/C(C#N)=N/Nc1c(C)n(C)n(-c2ccccc2)c1=O	4	.	.	.	66*
COc1ccccc1NC(=O)NCCCCc1ccccc1	-4	21	11	33	50*
CCOc1ccccc1-c1nnc(CS(=O)(=O)c2ccccc2)o1	-3	23	-3	27	-14
CC(=O)O/N=C(\N)c1cnn2c(C(F)(F)F)cc(C(F)(F)F)nc12	-3	13	16	3	-1
CC(C)Cc1nc(N2CCN(C(=O)c3ccccc3)CC2)c(C#N)c2c1CCC2	21	39	19	10	7
